In general, inhibition refers to the change of the read-out against control, counted positive when it falls.

Calls of active or inactive are those of the source.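 The calls were made as follows, unless noted: active = inhibition at or above 50% at 10 µM; inactive = inhibition below 50%.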

This note sets out measurements from PubChem BioAssay.

A short description of assay [1]: inhibitors of TNFa-induced NFkB p65 translocation, primary screen, imaging, HUVEC, MLSMR starter and 10KST1 sets (AID 438;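 active = inhibition above 20% together with a positive visual image hit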;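 also: compound added about 3h40 before a 20 min TNFalpha stimulation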;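 as to inhibition: signal is the nuclear over cytoplasmic p65 intensity ratio per well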). The following applies: HUVEC TNFa-induced p65 nuclear translocation; cell count: measured here: nuclei count (cytotoxicity indicator), at 2.08 µM; inhibition: at 2 µM, stronger effect = higher value, 0% TNFa-plus-vehicle, 100% no-TNFa wells.
Assay [2] in a line: inhibitors of mutant huntingtin aggregation, primary screen, imaging, exon1htt(103Q)mCFP cells, high-content imaging (AID 483;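 active = visual image review flags a hit and inhibition of aggregation exceeds 20%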;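 also: compound exposure lasted 3 days before fixation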;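 as to nuclei count: percent of the per-plate median nuclei count of sample wells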). To be noted: exon1htt(103Q)mCFP cell line, aggregate imaging, at 2 µM; inhibition of aggregation: stronger effect = higher value; nuclei count: measured here: cell count, toxicity.
Assay [3] is described as follows: inhibitors of E-selectin induction by TNFa, primary screen, imaging, HUVEC, immunofluorescence, MLSMR starter and 10KST1 sets (AID 487;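 active = visually confirmed hit in the image check and inhibition above 20%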;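 as to inhibition: signal is fraction of cell area covered by stained E-selectin grains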;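 as to nuclei count: 100% = median nuclei count of all wells on the same plate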). To be noted: HUVEC TNFalpha-induced E-selectin immunofluorescence imaging, at 2 µM; inhibition: stronger effect = higher value; nuclei count: measured here: cell number, toxicity.
Assay [4] deals with Voltage-gated potassium channel subunit beta-2 (Rattus norvegicus) (UniProt P62483). The experiment in a line: KvBeta enzyme negative modulators, primary screen, biochemical, NADPH fluorescence (AID 622;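 active = fluorescence slope higher than the sample average by over 3 SD, cut at about -0.22 in these data, passing the limit was not always enough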;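 also: slope of raw intensity against log time taken from 70 to 1610 s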). The following applies: recombinant KvBeta, 4-cyanobenzaldehyde reduction, at 10 µM, stronger effect = higher value.
Chain of Voltage-gated potassium channel subunit beta-2 (Rattus norvegicus) (P62483 whole entry, looked up): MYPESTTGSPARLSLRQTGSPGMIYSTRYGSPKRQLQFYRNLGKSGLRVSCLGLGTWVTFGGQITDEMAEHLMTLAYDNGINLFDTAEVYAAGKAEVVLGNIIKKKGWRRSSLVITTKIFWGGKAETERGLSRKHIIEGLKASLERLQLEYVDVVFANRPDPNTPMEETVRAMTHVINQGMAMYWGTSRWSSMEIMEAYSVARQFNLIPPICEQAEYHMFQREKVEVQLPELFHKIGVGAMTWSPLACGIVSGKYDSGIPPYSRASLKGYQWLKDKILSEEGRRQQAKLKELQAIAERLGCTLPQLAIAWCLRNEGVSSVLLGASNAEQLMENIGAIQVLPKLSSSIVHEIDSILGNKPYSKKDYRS
The target is the same in assay [5]. Kind of assay: KvBeta positive modulators, primary screen, biochemical, NADPH fluorescence (AID 623;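 active = NADPH fluorescence slope more negative than the mean of all samples by about 3 SD, 99.7% confidence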;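 also: fluorescence intensity change per second fitted from 20 to 320 s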). To be noted: Recombinant KvBeta, NADPH fluorescence decrease slope, 10 min; at 10 µM; stronger effect = lower value.
For assay [6], the target named is Alpha-2C adrenergic receptor (Homo sapiens) (UniProt P18825). The experiment in a line: modulators of alpha2C/GIRK thallium flux, primary screen, cell-based, HEK293 alpha2C/GIRK1/2 (AID 624;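 active = fluorescence slope after compound addition differing from the mean of all screened samples at 99.7% confidence, in either direction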;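 also: slope of fluorescence ratio to pre-addition baseline per second over 15 to 24 s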). To be noted: thallium flux BTC fluorescence, at 10 µM, actives lie on both sides.
Chain of Alpha-2C adrenergic receptor (Homo sapiens) (P18825 whole entry, looked up): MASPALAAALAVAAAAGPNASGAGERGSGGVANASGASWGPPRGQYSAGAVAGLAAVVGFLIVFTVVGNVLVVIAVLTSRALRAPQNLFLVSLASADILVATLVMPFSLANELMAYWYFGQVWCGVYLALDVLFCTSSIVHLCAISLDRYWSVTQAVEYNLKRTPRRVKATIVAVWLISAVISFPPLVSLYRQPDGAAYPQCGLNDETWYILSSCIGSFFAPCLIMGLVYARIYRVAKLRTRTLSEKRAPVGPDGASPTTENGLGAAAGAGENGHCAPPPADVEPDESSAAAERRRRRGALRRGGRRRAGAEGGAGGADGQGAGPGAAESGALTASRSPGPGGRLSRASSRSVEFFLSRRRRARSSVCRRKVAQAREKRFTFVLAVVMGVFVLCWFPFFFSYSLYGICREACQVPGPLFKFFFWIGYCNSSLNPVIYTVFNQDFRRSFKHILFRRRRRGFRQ
Assay [7] is described as follows: inhibitors of Sendai virus-induced IRF3 signaling, primary screen, TLR/RLR signaling modifier project, cell-based, Sendai virus stimulus, luciferase, 10K MLSCN set (AID 602276).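 Also: firefly luciferase from ISG56 promoter only with Renilla not read in this screen; 0% = Sendai virus plus DMSO and 100% = medium plus DMSO without virus.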 To be noted: HEK293 RL24 IRF3 luciferase reporter, at 10 µM, stronger effect = higher value. A general note: In a reporter assay the amount or activity of a reporter protein is the signal.
A short description of assay [8]: inhibitors of poly I:C-induced TLR3 signaling, primary screen, cell-based, poly I:C stimulus, luciferase, 10K MLSCN set (AID 602277;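 active = inhibition of the reporter signal at or above 50%; inactive = inhibition below 50%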). The following applies: HEK293-TLR3 RL24 IRF3 luciferase reporter, at 10 µM, stronger effect = higher value.

On to `CCCN(Cc1cc2cc(C)ccc2[nH]c1=O)C(=O)c1cccc(OC)c1`, for which the cell count in assay [1] worked out at 594. Further, the inhibition was 8.2% (inactive) in assay [1], -74% (inactive) in assay [3], 10.4% (inactive) in assay [7] and 10.9% (inactive) in assay [8]. Further, the inhibition of aggregation in assay [2] is -3.9% (inactive). Besides, the nuclei count worked out at 101% in assay [2] and 107% in assay [3]. In assay [4], the fluorescence slope is -0.506 (inactive). In addition, in assay [5], the NADPH fluorescence slope was -5.1e-05 (inactive). In assay [6], the slope is 0.00579 (inactive).

Consider `CCc1nnc(SCc2cn3c(C)cc(C)nc3n2)n1N`, for which the cell count in assay [1] was 571. Also, the inhibition was -13.6% (inactive) in assay [1], 2.4% (inactive) in assay [3], -4.74% (inactive) in assay [7] and 4.52% (inactive) in assay [8]. For the same compound, the inhibition of aggregation in assay [2] was -13.3% (inactive). Also, the nuclei count in assay [2] is 104%; in assay [3], 143%. For the same compound, the fluorescence slope in assay [4] is -0.284 (inactive). In addition, the NADPH fluorescence slope in assay [5] is -5.4e-06 (inactive). The slope in assay [6] is 0.00669 (inactive).

As for `CCOC(=O)C1CCN(S(=O)(=O)c2cccc(-c3csc(C)n3)c2)CC1`, the cell count in assay [1] worked out at 234. Also, the inhibition in assay [1] was 4.4% (inactive); in assay [3], 32.4% (inactive); in assay [7] it was 14.1% (inactive); in assay [8] it was 2.04% (inactive). The inhibition of aggregation in assay [2] was 8.1% (inactive). The nuclei count in assay [2] was 97.1%; in assay [3], 89%. The fluorescence slope in assay [4] was -0.433 (inactive). In assay [5], the NADPH fluorescence slope is -0.000124 (inactive). Also, the slope in assay [6] is 0.0037 (inactive).

In the case of `COc1ccc(Cc2nc(-c3ccc(NC(=O)c4cccnc4)cc3)no2)cc1`, the cell count in assay [1] turned out to be 609. Moreover, the inhibition was 9.6% (inactive) in assay [1], -45.6% (inactive) in assay [3], -8.06% (inactive) in assay [7] and -67.3% (inactive) in assay [8]. Besides, the inhibition of aggregation in assay [2] was 23.4% (inactive). In addition, the nuclei count in assay [2] is 121%; in assay [3], 96.3%. The fluorescence slope in assay [4] is -0.6 (inactive). Also, in assay [5], the NADPH fluorescence slope was -5e-05 (inactive). In addition, the slope in assay [6] is 0.0059 (inactive).

For `CC1CCCCC1NC(=O)c1ccc(N2CCCC2=O)cc1` (centres undefined), the cell count in assay [1] came out at 536. Moreover, the inhibition was -21.7% (inactive) in assay [1], -20.8% (inactive) in assay [3], 5.47% (inactive) in assay [7] and -5.67% (inactive) in assay [8]. For the same compound, the inhibition of aggregation in assay [2] is -20.5% (inactive). Also, the nuclei count in assay [2] came out at 142%; in assay [3] it was 103%. Moreover, in assay [4], the fluorescence slope was -0.51 (inactive). The NADPH fluorescence slope in assay [5] is 3.4e-05 (inactive). The slope in assay [6] is 0.00599 (inactive).

As to `O=C(CN1CCC(O)(c2ccc3c(c2)OCO3)CC1)OC1CCCCC1`, the cell count in assay [1] was determined as 459. Further, the inhibition in assay [1] was -3.6% (inactive); in assay [3], -55.1% (inactive); in assay [7] it was 8.26% (inactive); in assay [8], 15.6% (inactive). The inhibition of aggregation in assay [2] is 28.4% (inactive). Besides, the nuclei count came out at 67.8% in assay [2] and 99.5% in assay [3]. Besides, the fluorescence slope in assay [4] is -0.313 (inactive). Also, the NADPH fluorescence slope in assay [5] is -4.7e-05 (inactive). The slope in assay [6] was 0.00487 (inactive).

For `CCOC(=O)CN1CC23C=CC(O2)C(C(=O)NC2CCCC2)C3C1=O` (centres undefined), the cell count in assay [1] stood at 671. Further, the inhibition in assay [1] is 4.1% (inactive); in assay [3], -66.9% (inactive); in assay [7], 11.3% (inactive); in assay [8] it was 29.5% (inactive). Besides, the inhibition of aggregation in assay [2] was 0.3% (inactive). For the same compound, the nuclei count in assay [2] was 99.1%; in assay [3], 119%. In assay [4], the fluorescence slope was -0.576 (inactive). Also, the NADPH fluorescence slope in assay [5] is -2.3e-05 (inactive). Besides, the slope in assay [6] is 0.00621 (inactive).

As to `Cn1cccc1Cc1nnc(SCC(=O)Nc2ccccc2F)n1-c1ccc(F)cc1`, the cell count in assay [1] came out at 878. For the same compound, the inhibition in assay [1] is -2.3% (inactive); in assay [3], -44.3% (inactive); in assay [7], 5.41% (inactive); in assay [8], 24.9% (inactive). Besides, the inhibition of aggregation in assay [2] was -8.8% (inactive). Also, the nuclei count in assay [2] is 108%; in assay [3], 113%. Besides, the fluorescence slope in assay [4] is -0.561 (inactive). Besides, the NADPH fluorescence slope in assay [5] is -8.8e-05 (inactive). For the same compound, in assay [6], the slope is 0.00608 (inactive).

On to `CCOc1cc(S(=O)(=O)NCc2ccc3c(c2)OCO3)ccc1F`, for which the cell count in assay [1] amounted to 266. Besides, the inhibition was 1.8% (inactive) in assay [1], -32.5% (inactive) in assay [3], 15.3% (inactive) in assay [7] and 9.83% (inactive) in assay [8]. Besides, in assay [2], the inhibition of aggregation was -4.1% (inactive). The nuclei count in assay [2] was determined as 98.6%; in assay [3], 103%. Also, in assay [4], the fluorescence slope was -0.407 (inactive). Besides, the NADPH fluorescence slope in assay [5] was -3.8e-05 (inactive). In assay [6], the slope is 0.00471 (inactive).

For the compound `Cn1c2ccc(F)cc2c2ncn(CCN3CCOCC3)c(=O)c21`, the cell count in assay [1] was determined as 719. Also, the inhibition in assay [1] was -8.9% (inactive); in assay [3] it was -39.1% (inactive); in assay [7], -47.2% (inactive); in assay [8], 99.1% (active). Further, the inhibition of aggregation in assay [2] was -7.4% (inactive). For the same compound, the values for the nuclei count in assay [2] and in assay [3] were 81.6% and 109%, respectively. The fluorescence slope in assay [4] is -0.424 (inactive). Further, in assay [5], the NADPH fluorescence slope was -1.5e-05 (inactive). For the same compound, in assay [6], the slope is 0.00608 (inactive).

With `CCCCn1c(SCC(=O)N2CC(=O)Nc3ccccc32)nnc1-c1ccoc1C`, the cell count in assay [1] is 494. Further, the inhibition in assay [1] was -7.7% (inactive); in assay [3], -146% (inactive); in assay [7], 13.2% (inactive); in assay [8], 19.3% (inactive). The inhibition of aggregation in assay [2] was 15.6% (inactive). In addition, the nuclei count in assay [2] worked out at 114%; in assay [3], 174%. In addition, the fluorescence slope in assay [4] is -0.534 (inactive). Besides, the NADPH fluorescence slope in assay [5] is -3.6e-05 (inactive). Moreover, the slope in assay [6] was 0.00478 (inactive).

On to `CC(C)(C)C(=O)/C=C(\N)c1ccccn1`, for which, in assay [1], the cell count was 404. In addition, the inhibition in assay [1] was -5% (inactive); in assay [3], -33.9% (inactive); in assay [7], -0.411% (inactive); in assay [8], 2.89% (inactive). Further, the inhibition of aggregation in assay [2] is 15.3% (inactive). In addition, the nuclei count is 89.1% in assay [2] and 108% in assay [3]. In addition, the fluorescence slope in assay [4] was -0.466 (inactive). In addition, the NADPH fluorescence slope in assay [5] is -5.5e-05 (inactive). For the same compound, in assay [6], the slope was 0.00639 (inactive).

Take `O=C(CN1CCCN(S(=O)(=O)c2ccc(F)cc2)CC1)Nc1ccccc1Br`: the cell count in assay [1] was 220. The inhibition is -1.3% (inactive) in assay [1], -17.3% (inactive) in assay [3], 3.65% (inactive) in assay [7] and 9.12% (inactive) in assay [8]. Moreover, the inhibition of aggregation in assay [2] is 2% (inactive). The figures for the nuclei count in assay [2] and in assay [3] were 108% and 118%, respectively. Moreover, the fluorescence slope in assay [4] was -0.504 (inactive). Moreover, in assay [5], the NADPH fluorescence slope is 2.2e-05 (inactive). Also, in assay [6], the slope was 0.00558 (inactive).

Take `CC(C)CCNC(=O)C1CCN(C(=O)N(C)C)CC1`: the cell count in assay [1] is 556. The inhibition in assay [1] is 7% (inactive); in assay [3], -28.5% (inactive); in assay [7] it was 8.09% (inactive); in assay [8], 19.5% (inactive). The inhibition of aggregation in assay [2] is 13.3% (inactive). Further, the nuclei count in assay [2] turned out to be 53.8%; in assay [3] it was 104%. Besides, the fluorescence slope in assay [4] is -0.359 (inactive). Besides, the NADPH fluorescence slope in assay [5] is -4.6e-05 (inactive). Besides, in assay [6], the slope is 0.00555 (inactive).
